Where “and” joins values, the source holds several entries; their conditions need not be identical. Equal values may be shown once. The panel holds about 83,000 compounds, 20% with a hit somewhere; the sample as a whole holds those more often.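 Activity criterion: percent growth below 10, measured after cells in 96-well plates were exposed to a single compound concentration for 48 hours.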 Calls of active or inactive are those of the source.

The subject of this assay is MDA-MB-468 breast. The experiment in a line: NCI-60 one-dose screen, 48 h (100 = growth as untreated, 0 = no growth, -100 = all killed). The conditions noted are these: 10 µM unless noted.
As for `COc1ccc(NC(=O)c2ccccc2-c2ccccc2)c(C(N)=O)c1`, the growth is 27.3% (inactive). Take `Cn1cnc([N+](=O)[O-])c1Sc1ncnc2nc[nH]c12`: the growth was -4.47% (active) and 77.7% (inactive).

On to `C#C[C@@]1(O)[C@@H](CO)O[C@@H](n2cc(Cl)c3c(N)ccnc32)[C@@H]1O`, for which the growth is 72.3% (inactive).

In the case of `O=C(c1ccccc1)C(CCc1ccccn1)CCc1ccccn1`, the growth is 108% (inactive).

Regarding `COc1ccc(OC)c(C(=O)/C=C/c2cc3c(c(OC)c2OC)OCO3)c1`, the growth is 33.5% (inactive). Next, `Nc1nc(N)c2c(n1)NC(c1cccc(Nc3ccnc4cc(C(F)(F)F)ccc34)c1)CC(c1ccc(F)cc1)=N2` (stereo not given): 18% (inactive); `COc1nc2ccc(C)cc2cc1-c1nc2c(cnn2-c2ccccc2)c(=O)[nH]1`: 69.4% (inactive). The value for `Cc1cc(Cl)nc(N(CCCNc2ccnc3cc(Cl)ccc23)Cc2ccccn2)n1` was 0.122% (active); that for `COc1cc(-c2nn(-c3cccc(NC(=O)NCCNS(=O)(=O)c4ccc(Cl)cc4)c3)cc2-c2ccncc2)ccc1Cl` was -35.8% (active); that for `CO[C@@]12C=C[C@@]34CCC(=O)N3c3ccccc3[C@@H](O1)C4C2` was 108% (inactive). Next, `C=C(C)c1ccc(/C=N/NC(N)=S)cc1`: 70.6% (inactive); `COc1ccc(Nc2cc(C)nc(NCc3ccccc3)n2)cc1`: 49.9% (inactive); `O=C(CSc1nc2sc3c(c2c(=O)n1-c1ccccc1)CCCCC3)N/N=C/c1cccc([N+](=O)[O-])c1`: 19.2% (inactive). Turning to `COc1cc(C(C)n2cc(-c3ccccc3)nn2)ccc1OC1CCCCC1` (stereo not given), the growth is 8.89% (active).

Take `CCc1ccc(/C(C#N)=C/C=C/c2ccccc2)cc1`: the growth was -13.9% (active). Next, `CN(C(=S)S(=O)(=O)C12CC3CC(CC(C3)C1)C2)c1ccccc1`: 61.7% (inactive); `O=[N+]([O-])c1cccc(/C=N\Nc2ccccc2)c1`: 81.4% (inactive). Take `COc1ccc(/C=C/C(=O)c2cc3c(N)c(C(=O)Nc4cccc5ccccc45)sc3nc2C)cc1`: the growth is 58.5% (inactive). Next, `CC1(C)NCCC[C@]2(C)[C@H]3C/C(=N\O)C4[C@@H]5C[C@@](C)(CO)CC[C@]5(C)CC[C@@]4(C)[C@]3(C)CC[C@@H]12` (stereo not given in full): 89.4% (inactive); `O=c1c2ccccc2n(C[C@H]2CO2)c2ccccc12`: -7.32% (active); `Cc1ccc(C(=O)CSc2nnc(-c3ccc(-c4ccc(Cl)cc4)nc3C)o2)cc1`: 94.9% (inactive). The value for `COc1ccc2nc(NC(=O)/C(=C/c3cc(OC)c(OC)c(OC)c3)c3ccc(OC)c(OC)c3)sc2c1` was 109% (inactive); that for `N#Cc1c(-c2ccccc2)cc(-c2ccccc2)n(CCCCCC(=O)Nc2ccccc2N)c1=O` was 62.8% (inactive).

As for `Nc1c(C(=O)Nc2ccccc2)sc2nc3c(cc12)C(=O)CCC3`, the growth is 4.62% (active). Next, `C=CCn1c(SCC(=O)NCc2cc(C)c(O)c(C)c2)nc2ccc(Cl)cc2c1=O`: 91.1% (inactive); `CCCC(=O)c1cc(C)ccc1OC`: 113% (inactive). In the case of `NC(=O)c1c(NC(=O)c2ccc(C(F)(F)F)cc2Cl)sc2c1CCC(=O)C2`, the growth was -33.8% (active).

Turning to `C=C[C@@H]1C[C@H](O)Cc2cc(F)ccc2N1`, the growth was 88.7% (inactive).

Turning to `O=C(CN1CCN(c2cc(=O)[nH]c3ccc(F)cc23)CC1)N(c1ccccc1)c1ccccc1`, the growth was 98.6% (inactive). The value for `CCC(OC(=O)CC(C)C)c1ccccc1` (stereo not given) was 99.3% (inactive). The value for `C#Cc1nc(C2=C(C)/C(=N/OCc3ccccc3)CC2)cs1` was 54.5% (inactive); that for `CC(=O)Nc1ccc2c(c1)C(N1CC3CCC(CC3)C1)c1ccccc1-2` (stereo not given) was 94% (inactive). The value for `CCN(CC)P(=O)(N(CC)CC)N(CCCSC/C=C(\C)CC/C=C(\C)CCC=C(C)C)CCCN1CCN(C)CC1` was 92.4% (inactive); that for `C=CC(=O)Nc1cccc(-c2nc(SC)nc(NCCc3ccc(OC)c(OC)c3)c2C#N)c1` was 19.2% (inactive). For `Cc1cccc(/C=C/c2nn3c(-c4ccco4)nnc3s2)c1`, the growth was 93.9% (inactive). The value for `COc1cc2c(c(OC)c1OC)CCc1cnoc1-2` was 83.8% (inactive). Take `COC(=O)CCCCCCCCC(C)c1ccc(C(C)=O)cc1` (stereo not given): the growth was 110% (inactive). Next, `Nc1nc(-c2cccc([N+](=O)[O-])c2)c(N=Nc2ccccc2)s1`: 11.5% (inactive); `Cc1cc(N2CCCC2)nc(N(CCCNc2ccnc3cc(Cl)ccc23)Cc2ccccn2)n1`: 53.2% (inactive). The value for `Cc1nn(-c2ccccc2)c2nc(N)c(C3=NCCO3)nc12` was 113% (inactive).

The values are drawn from PubChem BioAssay (NCI).
